Screens: PubChem, several laboratories
NPR1 activator: GC-A (human) enzyme activation; P16066; HEK293 GC-A cells, cGMP TR-FRET, EC30 ANP; 0% at EC30 ANP, 100% saturating ANP; activation, % at 10 µM; 0.14% of 370,000 active; AID 1671463; in the data active = activation above about 40%
NPR2 activator: GC-B (human) receptor activation; P20594; HEK293-GC-B cells, CNP EC30, cGMP TR-FRET; 0% at EC30 CNP, 100% saturating CNP; activation, % at 10 µM; 0.11% of 370,000 active;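 active = activation at 10 µM reaching about 35% in either raw or pattern-adjusted values, limit read from the data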
ADAM10 inh: inhibits human ADAM10; AID 720582; inhibition, % at 7 µM; recombinant ADAM10, EDANS/DABCYL FRET peptide cleavage, 3 h; O14672; 0.62% of 370,000 active;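 active = inhibition above a per-campaign cutoff equal to the mean of compounds falling between control-based bounds plus 3 SD, cut at about 20% in these data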;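 note: 0% = DMSO wells while the 100% control is not disclosed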
ADAM17 inh: inhibits human ADAM17; P78536; recombinant ADAM17, EDANS/DABCYL FRET peptide cleavage; inhibition, % at 6.95 µM; 0.83% of 370,000 active;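 active = inhibition above the mean of compounds lying between control limits plus 3 SD, set per campaign, cut at about 8.5% in these data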;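 note: 0% = DMSO-only wells as the low control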
FAS-TE inh: FAS thioesterase (human) inhibition. P49327. recombinant FAS-TE, OMFH fluorogenic substrate, fluorescence endpoint. inhibition, % at 15 µM. 0.67% of 360,000 active. AID 602261;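 active = compounds whose normalised, plate-corrected inhibition of enzyme fluorescence in the single-dose primary screen is 50% or more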;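 note: 0% = DMSO with enzyme and 100% = substrate without enzyme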
Target sequence (P49327 whole entry, looked up): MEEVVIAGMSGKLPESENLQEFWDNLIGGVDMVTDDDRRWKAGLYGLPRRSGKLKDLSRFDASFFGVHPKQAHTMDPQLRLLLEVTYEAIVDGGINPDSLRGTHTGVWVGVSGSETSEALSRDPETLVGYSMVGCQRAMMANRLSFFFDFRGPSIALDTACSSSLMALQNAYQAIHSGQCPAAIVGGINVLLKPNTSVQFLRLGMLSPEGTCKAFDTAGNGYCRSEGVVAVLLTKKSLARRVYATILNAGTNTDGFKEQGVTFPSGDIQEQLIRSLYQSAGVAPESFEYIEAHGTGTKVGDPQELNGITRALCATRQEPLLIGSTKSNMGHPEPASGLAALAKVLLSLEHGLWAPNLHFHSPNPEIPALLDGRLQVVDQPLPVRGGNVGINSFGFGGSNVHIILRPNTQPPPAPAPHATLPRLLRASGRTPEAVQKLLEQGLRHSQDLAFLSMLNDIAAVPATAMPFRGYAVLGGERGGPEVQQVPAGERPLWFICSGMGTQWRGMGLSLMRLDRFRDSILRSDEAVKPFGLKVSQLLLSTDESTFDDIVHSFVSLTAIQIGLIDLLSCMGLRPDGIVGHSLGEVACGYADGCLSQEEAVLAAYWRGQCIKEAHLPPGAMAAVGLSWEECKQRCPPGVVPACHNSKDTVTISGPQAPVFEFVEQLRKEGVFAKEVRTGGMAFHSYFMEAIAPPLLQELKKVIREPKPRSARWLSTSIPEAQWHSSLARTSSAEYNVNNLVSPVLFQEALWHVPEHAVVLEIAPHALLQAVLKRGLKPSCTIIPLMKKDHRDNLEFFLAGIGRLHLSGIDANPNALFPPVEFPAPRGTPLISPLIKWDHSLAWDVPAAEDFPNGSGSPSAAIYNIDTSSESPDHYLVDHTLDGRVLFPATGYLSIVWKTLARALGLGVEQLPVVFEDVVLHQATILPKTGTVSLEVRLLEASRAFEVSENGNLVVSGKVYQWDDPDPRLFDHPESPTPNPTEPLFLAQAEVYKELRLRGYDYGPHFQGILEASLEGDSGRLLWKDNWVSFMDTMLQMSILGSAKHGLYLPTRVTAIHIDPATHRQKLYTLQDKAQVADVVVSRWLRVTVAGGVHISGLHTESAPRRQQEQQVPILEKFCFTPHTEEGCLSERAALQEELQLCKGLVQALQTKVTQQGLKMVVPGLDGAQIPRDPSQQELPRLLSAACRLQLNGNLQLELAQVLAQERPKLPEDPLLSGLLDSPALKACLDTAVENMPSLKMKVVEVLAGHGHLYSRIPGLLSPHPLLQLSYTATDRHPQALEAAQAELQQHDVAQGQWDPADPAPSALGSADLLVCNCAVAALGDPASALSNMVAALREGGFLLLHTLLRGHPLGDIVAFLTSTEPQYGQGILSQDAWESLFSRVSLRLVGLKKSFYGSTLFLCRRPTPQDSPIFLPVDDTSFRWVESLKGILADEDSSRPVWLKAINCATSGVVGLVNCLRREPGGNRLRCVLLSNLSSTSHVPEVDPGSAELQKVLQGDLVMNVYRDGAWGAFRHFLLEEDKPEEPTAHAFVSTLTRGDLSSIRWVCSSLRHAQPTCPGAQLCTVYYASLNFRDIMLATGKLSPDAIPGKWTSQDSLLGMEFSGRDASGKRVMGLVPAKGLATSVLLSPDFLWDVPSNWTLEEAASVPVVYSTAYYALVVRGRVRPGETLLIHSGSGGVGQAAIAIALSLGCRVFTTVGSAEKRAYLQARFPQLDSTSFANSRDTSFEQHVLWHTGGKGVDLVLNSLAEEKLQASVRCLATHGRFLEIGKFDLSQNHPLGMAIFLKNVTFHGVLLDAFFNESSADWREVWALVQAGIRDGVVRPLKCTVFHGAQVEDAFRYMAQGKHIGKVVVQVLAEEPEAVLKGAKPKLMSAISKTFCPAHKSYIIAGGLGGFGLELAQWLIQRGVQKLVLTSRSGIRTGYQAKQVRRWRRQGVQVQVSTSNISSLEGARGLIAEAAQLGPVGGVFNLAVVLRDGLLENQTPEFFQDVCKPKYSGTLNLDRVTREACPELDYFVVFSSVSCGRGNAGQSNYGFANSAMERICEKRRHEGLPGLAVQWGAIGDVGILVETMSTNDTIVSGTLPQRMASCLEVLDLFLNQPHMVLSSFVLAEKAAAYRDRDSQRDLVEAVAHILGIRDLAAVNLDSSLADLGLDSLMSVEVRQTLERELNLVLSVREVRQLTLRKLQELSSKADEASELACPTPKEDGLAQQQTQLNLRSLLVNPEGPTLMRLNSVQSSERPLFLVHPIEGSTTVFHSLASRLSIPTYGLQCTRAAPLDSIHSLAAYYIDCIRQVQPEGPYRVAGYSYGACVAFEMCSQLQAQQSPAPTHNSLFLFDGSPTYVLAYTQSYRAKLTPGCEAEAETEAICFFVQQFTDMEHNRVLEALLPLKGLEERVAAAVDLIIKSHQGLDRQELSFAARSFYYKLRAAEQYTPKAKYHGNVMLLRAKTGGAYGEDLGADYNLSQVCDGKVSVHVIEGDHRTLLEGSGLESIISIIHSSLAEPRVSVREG
ADAM10 confirm: human ADAM10 inhibition, confirmation | shares compounds with ADAM10 inh | ADAM10 QFRET peptide cleavage, EDANS fluorescence | inhibition, % at 6.95 µM | 1% of 2,100 active | AID 743208;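 active = inhibition above about 20% chosen separately for each screening run, limit read from the data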;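 note: 0% = DMSO wells and 100% = marimastat wells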
ADAM17 counter: counter-screen for ADAM10 exosite inhibitors: inhibitors of human ADAM17; shares compounds with ADAM10 inh; ADAM17 QFRET peptide cleavage, EDANS fluorescence; inhibition, % at 6.95 µM; 0.5% of 2,100 active; AID 743214;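 active = mean triplicate inhibition above the solvent-only control wells' mean plus 3 SD, cut at about 12% in these data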;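 note: 0% = DMSO wells and 100% = marimastat wells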
ADAM10 ctr: inhibits human ADAM10 in ADAM17 exosite counter-screen | AID 743256 | recombinant ADAM10, EDANS/DABCYL FRET peptide cleavage, 3 h | shares compounds with ADAM17 inh | 47% of 2,900 active | inhibition, % at 6.95 µM;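 active = mean inhibition over the triplicate runs exceeds the activity threshold set in the earlier primary screen, cut at about 20% in these data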;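 note: 0% = DMSO wells and 100% = marimastat wells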
ADAM17 confirm: confirmation of inhibitors of human ADAM17 | shares compounds with ADAM17 inh | recombinant ADAM17, EDANS/DABCYL QFRET peptide cleavage | inhibition, % at 6.95 µM | 65% of 2,900 active | AID 743257;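 active = mean inhibition across replicates above the hit cutoff set in the primary screen, cut at about 8.5% in these data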;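 note: 0% = DMSO wells and 100% = marimastat wells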
An asterisk follows results filed as active; ! = not confirmed by another sample. Rows were chosen to be rich in hits. Some 2% of all compounds tested hit in one or more screens of this group.

Screening Cc1ccc(NC(=O)C2CCN(S(=O)(=O)c3ccc4c(c3)NC(=O)C(C)S4)CC2)cc1C (centres undefined) returned NPR1 activator -16.0, NPR2 activator -12.3, ADAM10 inh 16.2, ADAM17 inh 8.3 and FAS-TE inh 11.7.
C=C(C)CSc1nnc(-c2cc(-c3ccccc3)n[nH]2)n1N was read as NPR1 activator 3.2, NPR2 activator -5.7, ADAM10 inh -2.2 and ADAM17 inh 0.2.
`COC(=O)[C@H]1C[C@@]2(C3C=CC=C3)c3ccccc3N[C@H]2N1` gave NPR1 activator -0.2, NPR2 activator -2.2, ADAM10 inh -1.7 and ADAM17 inh -1.1.
Screening CC(C)CNS(=O)(=O)/C=C/c1cc2c(cc1CNC(=O)OC(C)(C)C)OCO2 returned NPR1 activator -3.0, NPR2 activator -5.3, ADAM10 inh -82.2 and ADAM17 inh -7.8.
`COc1ccc(OCc2nc(C#N)c(N3CCN(c4ccc(OC)cc4)CC3)o2)cc1` gave NPR1 activator -3.0, NPR2 activator -1.9, ADAM10 inh 28.7*, ADAM17 inh 15.5*, FAS-TE inh 32.6, ADAM10 confirm 4.9, ADAM17 counter 1.5, ADAM10 ctr 12.4 and ADAM17 confirm 3.7.
`O=S(=O)(c1ccccc1)N(CC(F)(F)F)c1ccc(C(O)(C(F)(F)F)C(F)(F)F)cc1` gave NPR1 activator -2.4, NPR2 activator 1.4, ADAM10 inh 49.1*, ADAM17 inh 21.6*, FAS-TE inh 31.1, ADAM10 confirm 0.5, ADAM17 counter 1.0, ADAM10 ctr 36.8* and ADAM17 confirm 21.8*.
Screening Cc1cccc(-n2cc(CN(C)Cc3nccn3C)c(-c3cccc(F)c3)n2)c1 returned NPR1 activator -7.2, NPR2 activator -5.0, ADAM10 inh 24.0*, ADAM17 inh 10.6*, FAS-TE inh 35.1, ADAM10 confirm 2.7, ADAM17 counter 0.6, ADAM10 ctr 12.1 and ADAM17 confirm 10.1*.
Screening COc1cc(NC(=O)c2cnc(N)s2)cc(C(=O)Nc2cccc(C(F)(F)F)c2)c1 returned NPR1 activator -2.3, NPR2 activator 0.2, ADAM10 inh 19.9*!, ADAM17 inh 9.8*!, FAS-TE inh 21.5, ADAM10 confirm 6.4, ADAM17 counter 2.0, ADAM10 ctr 22.2* and ADAM17 confirm 14.0*.
Screening Cc1cccc(Nc2ccc(S(=O)(=O)N3CCOCC3)cc2[N+](=O)[O-])c1 returned NPR1 activator -1.2, NPR2 activator 6.7, ADAM10 inh 13.9, ADAM17 inh 6.1 and FAS-TE inh 24.8.
Screening CCN(CC)S(=O)(=O)c1ccc(N2CCOCC2)c(NS(=O)(=O)c2cc(C(C)(C)C)ccc2C)c1 returned NPR1 activator 0.8, NPR2 activator 4.8, ADAM10 inh 36.4*, ADAM17 inh 17.4*, FAS-TE inh 16.1, ADAM10 confirm 2.8, ADAM17 counter 1.4, ADAM10 ctr 31.0* and ADAM17 confirm 14.9*.
For OC(c1ccc(F)cc1)c1nc(-c2csc3ccccc23)cs1 (centres undefined) the results were NPR1 activator -1.9, NPR2 activator -0.3, ADAM10 inh 8.0, ADAM17 inh 4.6 and FAS-TE inh 20.0.
COc1ccc(NC(=O)Cn2nnc(C(=O)Nc3ccc(F)c(Cl)c3)c2N)cc1OC was read as NPR1 activator 9.4, NPR2 activator 1.1, ADAM10 inh -1.9, ADAM17 inh 1.6 and FAS-TE inh -0.2.
`CCCCC[C@@H](C)N1C[C@H](COCc2ccccc2)Oc2cc(N3CCC[C@@H]3CO)ccc2S1(=O)=O` gave NPR1 activator 0.8, NPR2 activator 4.8, ADAM10 inh 21.4*, ADAM17 inh 8.7*, FAS-TE inh 24.2, ADAM10 confirm 6.7, ADAM17 counter 1.9, ADAM10 ctr 18.1 and ADAM17 confirm 10.3*.
OC1CCN(c2c3c(nc4cc(-c5cccc(F)c5)nn24)CCCC3)CC1 was read as NPR1 activator 9.7, NPR2 activator 2.2, ADAM10 inh -65.0, ADAM17 inh -10.1 and FAS-TE inh 6.0.
Screening CC(O)(c1cccnc1)c1nc(-c2ccc(S(C)(=O)=O)cc2)cs1 (centres undefined) returned NPR1 activator -1.4, NPR2 activator 0.1, ADAM10 inh -3.0, ADAM17 inh -1.6 and FAS-TE inh -9.4.
Screening O=C(CSc1nnc(-c2cccnc2)n1C1CCCCC1)NC1CCCCCC1 returned NPR1 activator -4.4, NPR2 activator -8.3, ADAM10 inh -1.6 and ADAM17 inh 1.2.
For CCn1cc([N+](=O)[O-])c(C(=O)N2N=C(c3cccc4ccccc34)CC2c2ccccc2O)n1 (centres undefined) the results were NPR1 activator -15.1, NPR2 activator -12.9, ADAM10 inh 23.0*, ADAM17 inh 9.3*, FAS-TE inh 30.8, ADAM10 confirm 6.9, ADAM17 counter 1.8, ADAM10 ctr 29.1* and ADAM17 confirm 16.9*.
For CCOC(=O)c1cc(-c2ccccc2C)nn1CC1CC(c2ccc(OC)cc2)=NO1 (centres undefined) the results were NPR1 activator -0.6, NPR2 activator -0.5, ADAM10 inh 20.9*, ADAM17 inh 10.3*, FAS-TE inh 32.8, ADAM10 confirm 5.3, ADAM17 counter 1.4, ADAM10 ctr 17.8 and ADAM17 confirm 10.2*.
COc1ccccc1NC(=O)c1nn(C)c(C(=O)Nc2ccccc2OC)c1[N+](=O)[O-] was read as NPR1 activator -3.0, NPR2 activator 0.8, ADAM10 inh 2.9, ADAM17 inh -1.4 and FAS-TE inh 2.2.
`CC[C@@]12C(=O)N(c3cccc(F)c3)C(=O)N1[C@H](c1ccc(F)cc1)[C@@H]1C(=O)N(C3CCCCC3)C(=O)[C@@H]12` gave FAS-TE inh 31.2.
Screening Cc1ccc(N2C(=O)N3[C@H](c4ccc(F)cc4)[C@@H]4C(=O)N(C5CCCCC5)C(=O)[C@@H]4[C@]3(Cc3ccccc3)C2=O)cc1 returned NPR1 activator -3.7, NPR2 activator -3.3, ADAM10 inh 0.7, ADAM17 inh -1.2 and FAS-TE inh 44.8.
